From ChEMBL document CHEMBL3988442, “University of Dundee, Small-Polar-MMV Screening Library” (2021) come the findings set out here.

Test [1] concerns the target T1, Aspartate--tRNA(Asp/Asn) ligase (Mycobacterium tuberculosis (strain ATCC 25618 / H37Rv)) (UniProt P9WFW3). Note: in the data most compounds retested in dose-response had high values.
T1 sequence (whole entry): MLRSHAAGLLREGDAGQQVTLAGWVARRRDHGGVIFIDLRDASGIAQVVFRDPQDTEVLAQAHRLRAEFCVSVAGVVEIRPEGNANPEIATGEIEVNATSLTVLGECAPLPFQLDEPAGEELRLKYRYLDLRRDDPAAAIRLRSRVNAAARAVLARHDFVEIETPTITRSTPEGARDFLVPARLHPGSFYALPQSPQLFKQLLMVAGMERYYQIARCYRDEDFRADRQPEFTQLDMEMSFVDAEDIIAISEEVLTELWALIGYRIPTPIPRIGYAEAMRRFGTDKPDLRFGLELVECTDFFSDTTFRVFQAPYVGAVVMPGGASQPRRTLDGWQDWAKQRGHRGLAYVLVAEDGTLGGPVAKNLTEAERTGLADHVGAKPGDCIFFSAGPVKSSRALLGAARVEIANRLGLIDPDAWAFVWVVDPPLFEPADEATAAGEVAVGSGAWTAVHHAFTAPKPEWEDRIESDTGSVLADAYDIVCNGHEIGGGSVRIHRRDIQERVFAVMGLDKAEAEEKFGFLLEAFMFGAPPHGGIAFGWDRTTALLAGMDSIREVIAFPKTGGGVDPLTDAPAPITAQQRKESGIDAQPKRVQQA
Briefly: Assay for Asp RNA synthetase-1 from Mycobacterium tuberculosis. Type of test: functional. Further details: scale not given: direction of the effect not stated beside the values. The note with it: 30 µM.

For test [2], the target named is Shiga toxin 2 (Escherichia coli O157:H7) (UniProt P09385+P09386). Briefly: E. coli 0.157:H7 Shiga Toxin SOP - stx2 screening assay. Format: functional. More on the design: scale not given: direction of the effect not stated beside the values. The conditions noted are these: 30 µM.

Turning to `Cc1cc(S(=O)(=O)Nc2cccc(-n3cccc3)c2)sc1C(=O)O`, the Percent Effect in test [1] came to 7.63%; in test [2], 11%.

Turning to `CC(C)c1noc(CCCC(=O)N2CCC(Cc3cccnc3)CC2)n1`, the figures for the Percent Effect in test [1] and in test [2] were -0.0571% and 0.87%, respectively.

As for `CC(C)(C)c1cnc(CN2CCC[C@H]2CO)o1`, the Percent Effect in test [1] was -4.22%; in test [2], -5.47%.

Regarding `Cc1ncnc(NCc2cc3n(n2)CCCN(S(C)(=O)=O)C3)c1C`, the Percent Effect in test [1] was found to be 0.518%; in test [2] it was 12.4%.

As to `CC(C)NC(=O)Cn1cc(-c2ccccc2)cn1`, the Percent Effect in test [1] was -0.189%; in test [2] it was 2.98%.

As to `O=C(Nc1cccc(N2CCCC2)c1)C1CCCN1c1nccs1` (centres undefined), the results for the Percent Effect in test [1] and in test [2] were 1.21% and -4.67%, respectively.

Take `Cc1nc(C)n(CC2CN(c3ccc(C#N)cn3)CCO2)n1` (centres undefined): the Percent Effect in test [1] was 2.39%; in test [2] it was 19.5%.

On to `CC(=O)NCCNC(=O)c1sc(-c2ccc(Cl)s2)nc1C`, for which the Percent Effect is 7.28% in test [1] and 8.5% in test [2].

For `COc1ccc(C(C)N2CCN(Cc3nccn3C)CC2)cc1Cl` (centres undefined), the Percent Effect in test [1] was -0.0303%; in test [2], 16%.

Regarding `O=C(NCc1ccc(-n2cncn2)nc1)c1ccc2c(c1)CCO2`, the Percent Effect in test [1] was -1.77%; in test [2], 12.9%.

For the compound `COc1ccc(CNC2CCCN(Cc3noc(C)n3)C2)cc1F` (centres undefined), the Percent Effect in test [1] came to 1.37%; in test [2], 6.55%.

On to `COC(=O)CN1CC(c2nc(Cc3ccccc3)no2)C1`, for which the Percent Effect in test [1] is -4.57%; in test [2], -14.5%.

With `Cc1ccc(N2CCCN(C(=O)C(C(C)C)n3cncn3)CC2)nn1` (centres undefined), the values for the Percent Effect in test [1] and in test [2] were -4.34% and -13.6%, respectively.

For the compound `Cc1ccc(-c2cc(N)c(=O)n(CC(=O)NCC3CC3)n2)s1`, the figures for the Percent Effect in test [1] and in test [2] were 4.48% and 3.54%, respectively.

Take `CC(=O)N1CC(=O)N(c2ccccc2)CC12CCN(CC1CC1)C2` (centres undefined): the Percent Effect in test [1] was 13.8%; in test [2], -1.67%.

On to `O=S(=O)(C1CC1)N1CC[C@]2(C[C@@H](Oc3ccccn3)CO2)C1`, for which the Percent Effect in test [1] was -1.12%; in test [2], -6.89%.

Take `COc1cccc(CNC(=O)C(c2cccc(F)c2)N2CCOCC2)c1` (centres undefined): the Percent Effect is 1.86% in test [1] and -6.55% in test [2].

As to `Cn1cccc1C(CNC(=O)c1ccc(F)cc1F)N1CCCCCC1` (centres undefined), the Percent Effect in test [1] was 1.24%; in test [2], -33.8%.

In the case of `CCc1c(C(=O)NCC2CCS(=O)(=O)C2)cnn1-c1ccc(C)cc1` (centres undefined), the Percent Effect in test [1] was -1.8%; in test [2], -0.796%.

On to `COc1ccc(NC(=O)NC(C)c2nc[nH]n2)cc1` (centres undefined), for which the figures for the Percent Effect in test [1] and in test [2] were -1.71% and 5.29%, respectively.

Take `COc1ccc(CC(=O)N2CCc3nnc(N(C)C)cc3C2)cc1F`: the Percent Effect was 2.43% in test [1] and -57.1% in test [2].

Turning to `COCCc1noc(CNC2CCc3nc(C(C)C)nn3C2)n1` (centres undefined), the Percent Effect turned out to be 3.49% in test [1] and 9.38% in test [2].

For the compound `CC(C)c1nnc(NC(=O)NCc2ccc(CO)c(F)c2)s1`, the Percent Effect in test [1] stood at 1.21%; in test [2], 0.535%.

For `Cc1nc(C)n(C2CCCN(C(=O)Cc3cccnc3)C2)n1` (centres undefined), the Percent Effect in test [1] is -4.24%; in test [2], 1.27%.

Turning to `CCN(C)Cc1cnc(S(=O)(=O)CC)n1CCOC`, the Percent Effect in test [1] is -5.11%; in test [2] it was -0.758%.

For `Cc1nccn1-c1cc(CNC(=O)c2ccccn2)ccn1`, the figures for the Percent Effect in test [1] and in test [2] were 8.28% and -3.43%, respectively.

Regarding `O=c1ccc(-c2cccs2)nn1CN1CCCCCC1`, the Percent Effect in test [1] is -1.83%; in test [2], -4.33%.

On to `O=C(COCc1nc(-c2ccncc2)no1)N1CCCCCC1`, for which the Percent Effect in test [1] is 10.6%; in test [2] it was -22.7%.

As for `CN(Cc1cn2c(n1)CN(CC1CC1)CC2)Cc1ccco1`, the Percent Effect in test [1] is 3.75%; in test [2], -1.46%.

`O=C(N1CCOCC1)[C@@]12CCO[C@@H]1CCN(Cc1ccccc1F)C2`: the Percent Effect in test [1] is -6.79%; in test [2] it was -21.7%.

On to `Cc1c(C)n(Cc2ccncc2)c2nc3c(c(N)c12)CCCCC3`, for which the figures for the Percent Effect in test [1] and in test [2] were 4.67% and -41.4%, respectively.

For `CC(C)N(C)CC(=O)N1CCCC(c2ccc(C(=O)O)cc2)C1` (centres undefined), the Percent Effect in test [1] is -4.14%; in test [2], 18.4%.

`CC(C)NC(=O)N1CCC2(CC(C(=O)NCc3cccnc3)=NO2)C1` (centres undefined): the Percent Effect in test [1] is 2.53%; in test [2], -11.6%.

With `CC(C(=O)NCc1ccc(N2CCNC(=O)C2)cc1)n1cncn1` (centres undefined), the Percent Effect in test [1] was 3.94%; in test [2], -118%.

With `Cn1cnnc1C1CCCN(C(=O)NCCNc2ccccn2)C1` (centres undefined), the Percent Effect in test [1] was -6.46%; in test [2], 19%.

On to `CC(=O)Nc1ncc(S(=O)(=O)Nc2ccc(F)cc2F)s1`, for which the Percent Effect in test [1] is 2.53%; in test [2] it was -38.5%.

For the compound `CN(Cc1cnn(C)c1)C(=O)NC1CCN(Cc2ccccn2)CC1`, the Percent Effect was 5.83% in test [1] and -5.06% in test [2].

Turning to `CC(=O)Nc1nc(CN2CCCCC2Cn2cccn2)cs1` (centres undefined), the Percent Effect in test [1] is 8.39%; in test [2], -4.08%.

`CCc1nc(CC(=O)N2CCn3c(nnc3C(F)(F)F)C2)cs1`: the figures for the Percent Effect in test [1] and in test [2] were 1.3% and 17.9%, respectively.

Turning to `Cc1nc(C)n(CC2CN(Cc3cccc(C(N)=O)c3)CCO2)n1` (centres undefined), the values for the Percent Effect in test [1] and in test [2] were 4.41% and -4.3%, respectively.

For the compound `CC(C)c1csc(C2CCCN(C(=O)c3ncccn3)C2)n1` (centres undefined), the Percent Effect in test [1] was -2.21%; in test [2] it was -20%.

Consider `CCCn1[nH]cc/c1=N\C(=O)CN1CCc2cnc(CC)nc2C1`, for which the results for the Percent Effect in test [1] and in test [2] were 5.8% and -6.51%, respectively.

For the compound `NC(=O)CC1CCN(C(=O)CCOc2ccc(Cl)cc2)CC1`, the Percent Effect is -1.03% in test [1] and 32.7% in test [2].

With `COc1ccccc1CNC(=O)N1CCCC(c2nncn2C)C1` (centres undefined), the Percent Effect in test [1] was -4.33%; in test [2], 25.8%.

For the compound `Cc1cnn(CC2CCCN2C(=O)CCc2ccsc2)c1` (centres undefined), the results for the Percent Effect in test [1] and in test [2] were -3.37% and 14.6%, respectively.

Regarding `Cc1c[nH]c(CN(C)C(=O)C2CC(=O)N(Cc3ccncc3)C2)n1` (centres undefined), the Percent Effect in test [1] was 2.33%; in test [2] it was -32.5%.

In the case of `CCc1ccc(S(=O)(=O)Nc2c(C)cccc2C(=O)O)s1`, the Percent Effect in test [1] came out at 0.112%; in test [2] it was 25.9%.
